Experimental data published in PubChem BioAssay (NCATS).
Results filed as inconclusive are left out. The source made the active and inactive calls. Unless noted, calls come from the whole dose curve; as a rule, active = well fitted curve in either direction with a large enough effect (not every such curve was filed as active); inconclusive = small, poorly fitted or top-dose-only effect, or another doubt; inactive = flat fitted curve, though single readings scatter.

Legend:
[1] = AP1 Signaling Pathway (AID 357); settings: ME-180 AP-1-bla reporter, EGF-induced, beta-lactamase ratio, 5 h; at 17.2 µM (top of the series) unless noted;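 note: ME-180 reporter cells stimulated with EGF at its EC50 level; % is set by controls: 0 for no effect and ±100 for the full control effect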
How it was run: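 Read-out was the 460nm/530nm emission ratio (excitation 405nm) after CCF4 loading for 2.5 hours at room temperature. Cells carried an AP-1-driven beta-lactamase reporter, were stimulated with EC50 EGF plus compound for 5 hours, and AC50 values came from titrations.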

[2] = NFAT Signaling Pathway (AID 444); settings: Jurkat NFAT-bla M1, carbachol, beta-lactamase ratio, 5 h; at 17.2 µM (top of the series) unless noted;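 note: carbachol stimulus at about its EC50 of 1 µM final; % is set by controls: 0 for no effect and ±100 for the full control effect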
How it was run: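 Read-out: CCF4 FRET ratio (460 nm/530 nm) after 1 h RT dye loading, used for %activity and AC50 from titration series. Cells: Jurkat NFAT-β-lactamase/M1 line, treated with compound plus 1 uM carbachol for 5 h, 37 °C.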

[3] = Stat Signaling Pathway (AID 446);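 note: ME-180 cervical cancer cells given 40 pM IL-6 alongside compound; SIE-controlled beta-lactamase reporter measured as 460/530 nm FRET emission ratio; % is set by controls: 0 for no effect and ±100 for the full control effect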
How it was run: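 Reporter line: ME-180 cervical carcinoma, SIE-beta-lactamase. Treatment: compound with 40 pM IL-6, 5 hrs, 37 C, in low-serum OPTI-MEM with 10 mM HEPES pH 7.3. Detection: 460/530 nm fluorescence.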

[4] = target: Glucocorticoid receptor (Homo sapiens) (UniProt P04150); assay: GR-GFP Redistribution (AID 450;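 active = compounds whose dose series gives a full or clear partial fitted curve of increased nuclear translocation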; note: potency is the fitted concentration of half-maximal effect); settings: U2OS GR-GFP nuclear translocation, laser cytometry, 2 h
[5] = target: Mitogen-activated protein kinase 10 (Mus musculus) (UniProt Q61831); assay: JNK3 AlphaScreen Assay (AID 530);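 note: kinase came from lysate of stimulated human HepG2 cells; signal reports phosphorylation of biotinylated GST-cJun 1-79 at Ser73 with 10 µM ATP; % is set by controls: 0 for no effect and ±100 for the full control effect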
How it was run: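 Room-temperature AlphaScreen kinase assay; pre-activated HepG2 lysate as JNK3 source, biotin-GST-cJun(1-79) substrate, 10 uM ATP, compound 15 min preincubation.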

[6] = target: 3',5'-cyclic-AMP phosphodiesterase 4B (Homo sapiens) (UniProt Q07343); assay: qHTS Assay for Inhibitors of PDE-IV (AID 607; active = well fitted activation curve with a large enough effect in the main read-out, with a control signal flat, not every such curve was filed as active; note: % of control where 0% means no effect)
How it was run: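 Cell-based read-out of cAMP via a modified cyclic nucleotide-gated channel and membrane potential dye (535/590 nm) in HEK293 cells expressing PDE4 endogenously. Compounds tested up to 22.9 uM final; 100 uM RO 20-1724 reference.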

[7] = target: Ubiquitin carboxyl-terminal hydrolase 1 (Homo sapiens) (UniProt O94782); assay: Inhibitors of USP1/UAF1: Pilot qHTS (AID 504865; active = well fitted curve in the direction sought with a large enough effect; an effect the other way counts as inactive or inconclusive;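 note: rhodamine fluorescence freed from ubiquitin-rhodamine substrate followed over time; top concentration of the series differs between compounds; % is set by controls: 0 for no effect and ±100 for the full control effect; nearly all actives have a fitted effect of over 35% in size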)
How it was run: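 In 50mM HEPES pH 7.8 containing 0.5mM EDTA, 1mM TCEP, 0.1 mg/ml BSA and 0.01% Tween-20, 1nM USP1/UAF1 is exposed to compound for 15 min, then Ub-Rho (150nM final) is added and fluorescence is read over time.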

[8] = target: Glucocorticoid receptor (Homo sapiens) (UniProt P04150); assay: GR-EFC Redistribution (AID 451; calls by dose curve; note: potency is the fitted concentration of half-maximal effect); settings: CHO-K1 GR-EFC translocation, beta-gal luminescence, 2 h
How it was run: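 Translocation of GR-ED fusion to nuclear EA restores b-gal, read by luminescence after 1 h room-temperature detection. Engineered CHO-K1 biosensor cells, 1,000/well, exposed 2 h at 37 C to titrations up to 46 uM final.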

[9] = target: Guanine nucleotide-binding protein G(i) subunit alpha-1 (Homo sapiens) (UniProt P63096); assay: qHTS Assay for Inhibitors of RGS12 GoLoco Motif Activity (Green Fluorophore) (AID 879; active = well fitted curve in the direction sought with a large enough effect; an effect the other way counts as inactive or inconclusive;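 note: 0% = labeled peptide with Gαi1 and full inhibition = labeled peptide alone without protein; negative values mean loss of peptide binding seen as reduced polarization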)
How it was run: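 Fluorescence polarization assay: 50 nM Gαi1 with 10 nM FITC-labeled RGS12 GoLoco peptide in 10 mM Tris pH 7.5, 150 mM NaCl, 0.1 mM GDP, 0.05% NP40, 10 min at room temperature with compound.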

[10] = qHTS Assay for Identification of Small Molecule Agonists for Thrombopoietin (TPO) Signaling Pathway (AID 917; active = well fitted curve in the direction sought with a large enough effect; an effect the other way counts as inactive or inconclusive; note: % is set by controls: 0 for no effect and ±100 for the full control effect)
How it was run: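 Luminescence from a Glycoprotein IIb promoter–driven luciferase reporter served as read-out in murine Ba/F3 cells carrying the human TPO receptor. Cells, deprived of IL-3 overnight, received compounds with 26 pM TPO and were incubated 24 hrs at 37 C.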

[11] = target: Muscarinic acetylcholine receptor M1 (Rattus norvegicus) (UniProt P08482); assay: qHTS Assay for Antagonists of Acetylcholine Muscarinic M1 Receptor: Measurement of IP-One Response (AID 944; active = well fitted curve in the direction sought with a large enough effect; an effect the other way counts as inactive or inconclusive; note: nearly all actives have a fitted effect of over 75% in size)
How it was run: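 Steps: plate transfected CHO-M1 cells overnight; add test compound, 10 min; add carbachol (200 nM, EC80) in stimulation buffer with LiCl; incubate 30 min; add labelled IP1 tracer and anti-IP1 antibody in lysis buffer; read HTRF after 10 min.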

[12] = target: Pyruvate kinase PKM (Homo sapiens) (UniProt P14618); assay: qHTS Assay for Activators of Human Muscle Pyruvate Kinase (AID 954; active = well fitted curve in the direction sought with a large enough effect, not every such curve was filed as active;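 note: 0% = uninhibited enzyme and -100% = no enzyme or full thiadiazolimine inhibition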)
How it was run: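 Human PKM2 activity is measured as ATP generation, detected by luciferase-coupled luminescence. The enzyme (0.1 nM) acts on 0.5 mM PEP and 0.1 mM ADP for 1 h at ambient temperature; data are normalized to uninhibited and full-inhibition wells.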

[13] = target: Alpha-galactosidase (Coffea arabica) (UniProt Q42656); assay: Counterscreen for Glucocerebrosidase Inhibitors: qHTS Assay for Coffee Bean alpha-Galactosidase at pH 4.5 (AID 957; active = well fitted curve in the direction sought with a large enough effect; an effect the other way counts as inactive or inconclusive;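 note: plate controls were enzyme alone for no effect and no enzyme for full effect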)
How it was run: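 AC50 values derive from Hill-equation modeling of concentration-response data, normalized to no-enzyme and full-activity controls. The pH 4.5 citrate assay used 2 nM coffee bean enzyme and 80 uM fluorogenic substrate for 20 min.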

[14] = target: Alpha-galactosidase A (Homo sapiens) (UniProt P06280); assay: Counterscreen for Glucocerebrosidase Inhibitors: qHTS Assay for Human alpha-Galactosidase at pH 4.5 (AID 992; active = well fitted curve in the direction sought with a large enough effect; an effect the other way counts as inactive or inconclusive; note: 0% is about no effect)
How it was run: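 Quantitative HTS: compounds tested from 0.7 nM up to 77 uM against 2 nM enzyme with 80 uM 4-MU alpha-D-galactopyranoside. The 20 min room-temperature reaction is stopped with 1M NaOH/1M glycine, pH 10.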

[15] = target: Alpha-galactosidase (Coffea arabica) (UniProt Q42656); assay: Counterscreen for Glucocerebrosidase Inhibitors: qHTS Assay for Coffee Bean alpha-Galactosidase at pH 5.9 (AID 998; active = well fitted curve in the direction sought with a large enough effect; an effect the other way counts as inactive or inconclusive;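 note: plate controls were uninhibited enzyme for no effect and no-enzyme basal signal for full effect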)
How it was run: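 Compounds were titrated from 0.7 nM to 77 uM against green coffee bean alpha-galactosidase (2 nM) using 80 uM fluorogenic 4-methylumbelliferyl substrate. After 20 min at room temperature, reactions were stopped at pH 10 and read by fluorescence.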

Sequence of Glucocorticoid receptor (Homo sapiens) (P04150 whole entry, looked up, the tested form may be a part): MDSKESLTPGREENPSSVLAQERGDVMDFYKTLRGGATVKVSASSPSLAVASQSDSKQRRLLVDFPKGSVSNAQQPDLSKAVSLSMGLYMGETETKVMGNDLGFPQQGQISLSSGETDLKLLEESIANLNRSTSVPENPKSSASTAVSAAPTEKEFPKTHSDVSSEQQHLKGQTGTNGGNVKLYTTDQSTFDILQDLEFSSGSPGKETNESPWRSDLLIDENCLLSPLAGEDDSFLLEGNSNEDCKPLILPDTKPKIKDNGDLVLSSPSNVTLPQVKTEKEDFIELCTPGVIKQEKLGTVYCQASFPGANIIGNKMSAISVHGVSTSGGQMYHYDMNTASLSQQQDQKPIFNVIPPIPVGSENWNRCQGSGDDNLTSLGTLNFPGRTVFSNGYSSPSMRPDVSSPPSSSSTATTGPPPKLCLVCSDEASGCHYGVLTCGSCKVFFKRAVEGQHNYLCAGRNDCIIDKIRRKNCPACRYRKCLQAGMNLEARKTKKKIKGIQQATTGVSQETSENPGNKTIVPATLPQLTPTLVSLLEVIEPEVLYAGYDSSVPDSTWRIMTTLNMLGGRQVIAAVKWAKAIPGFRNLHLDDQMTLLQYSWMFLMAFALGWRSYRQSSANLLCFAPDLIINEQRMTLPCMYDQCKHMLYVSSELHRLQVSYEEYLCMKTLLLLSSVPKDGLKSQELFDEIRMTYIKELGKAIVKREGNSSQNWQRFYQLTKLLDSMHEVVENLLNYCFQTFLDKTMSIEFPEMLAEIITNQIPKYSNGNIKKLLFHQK
Sequence of 3',5'-cyclic-AMP phosphodiesterase 4B (Homo sapiens) (Q07343 whole entry, looked up): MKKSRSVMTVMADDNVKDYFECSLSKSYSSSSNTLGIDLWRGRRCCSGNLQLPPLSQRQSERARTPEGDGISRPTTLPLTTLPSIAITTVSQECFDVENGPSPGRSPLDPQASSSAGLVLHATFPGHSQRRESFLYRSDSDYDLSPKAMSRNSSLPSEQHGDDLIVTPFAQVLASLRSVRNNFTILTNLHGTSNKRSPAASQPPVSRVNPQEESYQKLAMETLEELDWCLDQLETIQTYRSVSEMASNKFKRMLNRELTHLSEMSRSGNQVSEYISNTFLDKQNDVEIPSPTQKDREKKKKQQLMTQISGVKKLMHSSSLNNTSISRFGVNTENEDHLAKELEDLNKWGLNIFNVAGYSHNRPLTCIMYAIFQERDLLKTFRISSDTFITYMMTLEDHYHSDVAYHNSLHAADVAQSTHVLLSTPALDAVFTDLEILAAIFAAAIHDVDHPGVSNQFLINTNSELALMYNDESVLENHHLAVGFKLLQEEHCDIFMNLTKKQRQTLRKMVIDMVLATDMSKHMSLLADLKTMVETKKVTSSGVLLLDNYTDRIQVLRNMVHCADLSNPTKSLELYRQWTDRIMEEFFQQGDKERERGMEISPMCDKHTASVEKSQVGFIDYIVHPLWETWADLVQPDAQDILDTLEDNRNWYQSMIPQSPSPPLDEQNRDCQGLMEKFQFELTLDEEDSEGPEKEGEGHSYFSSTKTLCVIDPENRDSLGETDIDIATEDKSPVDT
Sequence of Alpha-galactosidase (Coffea arabica) (Q42656 whole entry, looked up): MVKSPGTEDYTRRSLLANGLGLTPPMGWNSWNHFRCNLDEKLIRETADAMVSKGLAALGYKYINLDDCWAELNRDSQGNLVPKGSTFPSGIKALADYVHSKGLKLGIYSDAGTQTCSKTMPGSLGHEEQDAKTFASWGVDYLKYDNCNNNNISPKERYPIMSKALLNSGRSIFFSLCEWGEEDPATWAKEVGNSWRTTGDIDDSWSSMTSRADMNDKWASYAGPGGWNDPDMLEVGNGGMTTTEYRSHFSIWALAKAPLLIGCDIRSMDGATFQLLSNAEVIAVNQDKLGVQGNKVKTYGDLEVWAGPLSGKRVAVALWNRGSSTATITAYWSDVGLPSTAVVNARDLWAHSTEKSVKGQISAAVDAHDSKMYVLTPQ
Sequence of Alpha-galactosidase A (Homo sapiens) (P06280 whole entry, looked up): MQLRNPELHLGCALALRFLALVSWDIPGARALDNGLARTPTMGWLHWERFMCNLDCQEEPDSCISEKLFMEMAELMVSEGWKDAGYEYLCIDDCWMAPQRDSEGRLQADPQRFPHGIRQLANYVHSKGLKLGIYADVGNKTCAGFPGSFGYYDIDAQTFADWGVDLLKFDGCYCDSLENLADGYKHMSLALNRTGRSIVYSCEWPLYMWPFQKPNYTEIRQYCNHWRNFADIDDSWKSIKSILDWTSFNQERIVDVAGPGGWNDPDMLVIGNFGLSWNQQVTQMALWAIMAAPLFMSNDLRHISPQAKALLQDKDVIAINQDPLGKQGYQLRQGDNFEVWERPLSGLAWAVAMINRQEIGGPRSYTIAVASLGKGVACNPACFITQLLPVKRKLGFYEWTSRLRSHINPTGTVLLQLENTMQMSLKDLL
Sequence of Muscarinic acetylcholine receptor M1 (Rattus norvegicus) (P08482 whole entry, looked up): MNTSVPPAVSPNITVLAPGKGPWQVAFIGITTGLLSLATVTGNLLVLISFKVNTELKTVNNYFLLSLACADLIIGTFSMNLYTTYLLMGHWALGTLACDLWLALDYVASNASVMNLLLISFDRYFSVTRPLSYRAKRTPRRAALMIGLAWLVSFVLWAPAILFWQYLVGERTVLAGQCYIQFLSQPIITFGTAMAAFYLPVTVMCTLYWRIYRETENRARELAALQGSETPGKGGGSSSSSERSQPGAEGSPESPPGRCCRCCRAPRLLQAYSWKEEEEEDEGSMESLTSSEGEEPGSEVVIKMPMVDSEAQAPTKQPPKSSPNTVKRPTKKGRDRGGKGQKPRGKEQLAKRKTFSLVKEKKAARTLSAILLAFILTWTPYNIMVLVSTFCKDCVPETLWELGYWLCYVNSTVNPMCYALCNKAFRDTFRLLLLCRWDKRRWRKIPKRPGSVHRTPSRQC
Sequence of Pyruvate kinase PKM (Homo sapiens) (P14618 whole entry, looked up): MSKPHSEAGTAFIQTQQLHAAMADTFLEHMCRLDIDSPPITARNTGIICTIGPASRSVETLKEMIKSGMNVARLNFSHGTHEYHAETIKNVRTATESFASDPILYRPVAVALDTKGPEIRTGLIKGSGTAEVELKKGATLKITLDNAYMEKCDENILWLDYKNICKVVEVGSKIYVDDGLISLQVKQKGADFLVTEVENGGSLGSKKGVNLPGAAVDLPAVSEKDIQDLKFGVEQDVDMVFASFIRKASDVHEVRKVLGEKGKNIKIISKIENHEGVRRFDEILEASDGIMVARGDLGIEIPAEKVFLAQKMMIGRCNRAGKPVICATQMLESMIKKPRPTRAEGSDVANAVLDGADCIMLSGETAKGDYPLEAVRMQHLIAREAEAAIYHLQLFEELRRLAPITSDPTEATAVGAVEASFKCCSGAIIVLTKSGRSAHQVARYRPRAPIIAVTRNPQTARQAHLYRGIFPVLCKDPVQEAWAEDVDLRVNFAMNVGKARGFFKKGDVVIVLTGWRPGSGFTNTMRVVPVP
Sequence of Guanine nucleotide-binding protein G(i) subunit alpha-1 (Homo sapiens) (P63096 whole entry, looked up): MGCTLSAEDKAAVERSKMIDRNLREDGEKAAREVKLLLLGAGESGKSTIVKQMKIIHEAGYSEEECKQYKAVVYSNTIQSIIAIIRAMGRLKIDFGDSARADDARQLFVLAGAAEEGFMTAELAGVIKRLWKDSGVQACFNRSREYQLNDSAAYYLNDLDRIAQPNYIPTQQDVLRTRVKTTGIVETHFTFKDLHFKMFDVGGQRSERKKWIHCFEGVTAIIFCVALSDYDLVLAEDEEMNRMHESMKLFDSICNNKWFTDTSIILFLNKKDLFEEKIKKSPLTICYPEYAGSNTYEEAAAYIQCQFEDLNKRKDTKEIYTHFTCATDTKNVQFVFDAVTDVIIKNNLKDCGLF
Sequence of Ubiquitin carboxyl-terminal hydrolase 1 (Homo sapiens) (O94782 whole entry, looked up): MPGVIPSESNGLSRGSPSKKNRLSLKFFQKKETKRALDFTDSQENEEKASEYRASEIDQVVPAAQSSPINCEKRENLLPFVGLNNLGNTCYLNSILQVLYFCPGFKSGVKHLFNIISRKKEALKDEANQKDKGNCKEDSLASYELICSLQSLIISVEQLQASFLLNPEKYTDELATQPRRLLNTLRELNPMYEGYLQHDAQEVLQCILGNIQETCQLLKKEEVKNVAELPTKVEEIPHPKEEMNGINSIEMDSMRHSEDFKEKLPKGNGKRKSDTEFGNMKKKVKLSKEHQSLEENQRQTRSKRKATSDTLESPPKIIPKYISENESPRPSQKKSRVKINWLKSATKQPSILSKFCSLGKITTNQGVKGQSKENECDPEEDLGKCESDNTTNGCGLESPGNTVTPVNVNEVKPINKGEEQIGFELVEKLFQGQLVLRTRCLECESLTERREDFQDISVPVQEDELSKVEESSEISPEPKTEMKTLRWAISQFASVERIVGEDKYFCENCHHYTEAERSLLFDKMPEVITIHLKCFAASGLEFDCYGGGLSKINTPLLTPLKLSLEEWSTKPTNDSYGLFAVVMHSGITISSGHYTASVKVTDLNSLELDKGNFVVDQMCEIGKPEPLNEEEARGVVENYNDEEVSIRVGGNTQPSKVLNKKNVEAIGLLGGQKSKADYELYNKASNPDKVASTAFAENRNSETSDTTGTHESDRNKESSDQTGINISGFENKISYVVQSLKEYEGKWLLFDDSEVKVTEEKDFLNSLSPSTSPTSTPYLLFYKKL

COc1cc2[nH]c(=O)n(-c3cccc(Cl)c3)c(=O)c2cc1OC
inactive: activity change, negative = inhibition [1] 9.62% | activity change, negative = inhibition [2] 13.7% | outcome [3] | Potency [4] > 20.6 µM

CCCCCCn1c(O)c(C=NCCCn2ccnc2)c(=O)[nH]c1=O
inactive: activity change, negative = inhibition [1] -8.92% | activity change, negative = inhibition [2] -9.29% | outcome [3] | Potency [4] > 20.6 µM

C=CCOC(=O)C1=C(C)OC(N)=C(C#N)[C@@]12C(=O)N(CC(N)=O)c1ccccc12
inactive: activity change, negative = inhibition [1] 6.24% | activity change, negative = inhibition [2] -10.1% | outcome [3] | Potency [4] > 20.6 µM

Nc1ccc(C2(c3ccc(N)cc3)CN3CCC2CC3)cc1
inactive: activity change, negative = inhibition [1] 7.52% | activity change, negative = inhibition [2] -2.19% | outcome [3] | Potency [4] > 20.6 µM

COc1cccc(-n2c(O)c(C=NCCN3CCOCC3)c(=O)[nH]c2=O)c1
inactive: activity change, negative = inhibition [1] 0.139% | activity change, negative = inhibition [2] 11% | outcome [3] | Potency [4] > 20.6 µM

CCCSP1(=S)NCCCO1 (centres undefined)
inactive: activity change, negative = inhibition [1] 32.4% | activity change, negative = inhibition [2] 2.72% | outcome [3] | Potency [4] > 20.6 µM

COc1ccc(C(=O)CN2CCOCC2)cc1F
inactive: activity change, negative = inhibition [1] 1.47% | activity change, negative = inhibition [2] 3.56% | outcome [3] | Potency [4] > 20.6 µM

COc1ccc(-n2c(SC)nc3ccccc3c2=O)cc1
inactive: activity change, negative = inhibition [1] 0.0474% | activity change, negative = inhibition [2] 12.3% | outcome [3] | Potency [4] > 20.6 µM

O=c1[nH]c(=O)n(Cc2ccccc2)c(O)c1C=NCCN1CCNCC1
inactive: activity change, negative = inhibition [1] 1.47% | activity change, negative = inhibition [2] -23.3% | outcome [3] | Potency [4] > 20.6 µM

CC(=NCCO)c1c(O)n(C)c(=O)n(C)c1=O
inactive: activity change, negative = inhibition [1] 9.85% | activity change, negative = inhibition [2] -3.31% | outcome [3] | Potency [4] > 20.6 µM

O=c1[nH]c(=O)n(-c2cccc3ccccc23)c(O)c1C=NCCCn1ccnc1
inactive: activity change, negative = inhibition [1] 14.5% | activity change, negative = inhibition [2] -7.5% | outcome [3] | Potency [4] > 20.6 µM

CCCCOCCCn1c(N)c(C(=O)OC(C)COC)c2nc3ccccc3nc21 (centres undefined)
inactive: activity change, negative = inhibition [1] -11.7% | activity change, negative = inhibition [2] 29.2% | outcome [3] | Potency [4] > 20.6 µM

CC(=O)CC(C)(C)n1c[n+](C)nn1
inactive: activity change, negative = inhibition [1] -8.26% | activity change, negative = inhibition [2] -3.99% | outcome [3] | Potency [4] > 20.6 µM

COc1ccc2c(c1)c(C(=O)O)c(C)n2CC(C)C
inactive: activity change, negative = inhibition [1] 12.3% | activity change, negative = inhibition [2] 1.61% | outcome [3] | Potency [4] > 20.6 µM

CCCCSP1(=S)NCCCN1
inactive: activity change, negative = inhibition [1] -7.63% | activity change, negative = inhibition [2] -2.25% | outcome [3] | Potency [4] > 20.6 µM

COc1ccc(Cn2c(O)c(C=NCCN3CCOCC3)c(=O)[nH]c2=O)cc1
inactive: activity change, negative = inhibition [1] -6.69% | activity change, negative = inhibition [2] -3.63% | outcome [3] | Potency [4] > 20.6 µM

O=c1[nH]c(=O)n(Cc2ccccc2)c(O)c1C=NCCN1CCOCC1
inactive: activity change, negative = inhibition [1] 1.24% | activity change, negative = inhibition [2] -7.84% | outcome [3] | Potency [4] > 20.6 µM

C=CCC1(CN2CCCCCC2=O)C(=O)NC(=O)NC1=O
inactive: activity change, negative = inhibition [1] 1.22% | activity change, negative = inhibition [2] 2.02% | outcome [3] | Potency [4] > 20.6 µM

CCN(CC)CCN=Cc1c(O)n(CCc2ccccc2)c(=O)[nH]c1=O
inactive: activity change, negative = inhibition [1] -7.05% | activity change, negative = inhibition [2] -1.81% | outcome [3] | Potency [4] > 20.6 µM

OCCOCC#CCN1CCOCC1
inactive: activity change, negative = inhibition [1] 12.1% | activity change, negative = inhibition [2] -4.14% | outcome [3] | Potency [4] > 20.6 µM

CCN(CC)c1ccc(N=Cc2c(O)n(-c3ccccc3C)c(=O)[nH]c2=O)cc1
inactive: activity change, negative = inhibition [1] -21.6% | activity change, negative = inhibition [2] -29.8% | outcome [3] | Potency [4] > 20.6 µM

Cn1c(O)c(C=NCCCNC2CCCCC2)c(=O)n(C)c1=O
inactive: activity change, negative = inhibition [1] 3.35% | activity change, negative = inhibition [2] -13.3% | outcome [3] | Potency [4] > 20.6 µM

CC(C)C(=O)N1CCN(CCN=Cc2c(O)n(C)c(=O)n(C)c2=O)CC1
inactive: activity change, negative = inhibition [1] 10.2% | activity change, negative = inhibition [2] -6.53% | outcome [3] | Potency [4] > 20.6 µM

O=P(c1ccccc1)(c1ccccc1)N1CCCCC1
inactive: activity change, negative = inhibition [1] -9.35% | activity change, negative = inhibition [2] -3.91% | outcome [3] | Potency [4] > 20.6 µM

O=C1CC[C@]2(O)[C@H]3Cc4ccc(O)c5c4[C@@]2(CCN3CC2CC2)[C@@H]1O5
inactive: activity change, negative = inhibition [1] 3.41% | activity change, negative = inhibition [2] 9.93% | outcome [3] | outcome [5] | outcome [6] | Potency [7]

C[C@@H](Cc1ccc2c(c1)OC(C(=O)O)(C(=O)O)O2)NC[C@H](O)c1cccc(Cl)c1
inactive: activity change, negative = inhibition [1] -9.81% [at 38 µM] | activity change, negative = inhibition [2] 14.6% [at 38 µM] | Potency [4] > 46 µM | Potency [8] > 46 µM | outcome [6] | Potency [9] | outcome [10] | Potency [11] | outcome [12] | outcome [13] | outcome [14] | outcome [15]
